Data on 21 molecules can be found in PubChem BioAssay (NCI).

The panel holds about 79,000 compounds, 15% with a hit somewhere; the sample as a whole holds those more often. A number with no mark means an inactive call. The source made the active and inactive calls. Cut-off read from the data, not from the text of the source: active = growth inhibition above about 70%; inactive = the rest.

Assay [1] is described as follows: NCI Yeast Anticancer Drug Screen. Data for the rad50 strain (AID 155).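 Note: 0% = growth of vehicle-only cultures of the same strain.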 The conditions noted are these: S. cerevisiae rad50 strain growth inhibition; at 50.0 µM; hits give high values. The method, boiled down: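 Growth of the mutant yeast was measured after compound exposure and referenced to vehicle-treated cultures.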
Assay [2] can be described thus: NCI Yeast Anticancer Drug Screen. Data for the mec2-1 strain (AID 157). The settings on record: S. cerevisiae mec2-1 strain, at 50.0 µM, hits give high values. The essentials:
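Strain: mec2-1 (DNA repair/cell cycle alteration). Compound exposure, then growth measured; inhibition expressed relative to vehicle.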

Assay [3] in a line: NCI Yeast Anticancer Drug Screen. Data for the sgs1 mgt1 strain (AID 161).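 Note: 0% = growth of cultures given vehicle only.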 The settings on record: S. cerevisiae sgs1 mgt1 strain, at 50.0 µM, hits give high values. The method, boiled down:
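Genetically altered yeast, compound exposure, growth inhibition relative to vehicle.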

Assay [4] can be described thus: NCI Yeast Anticancer Drug Screen. Data for the cln2 rad14 strain (AID 165).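 Note: 0% = growth equal to vehicle treated cultures.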 The settings on record: S. cerevisiae cln2 rad14 strain, at 50.0 µM, hits give high values. The essentials:
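Compounds are applied to the cln2 rad14 yeast strain, and growth is then compared with that of vehicle-treated cultures to give inhibition.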

Assay [5] can be described thus: NCI Yeast Anticancer Drug Screen. Data for the bub3 strain (AID 167). The settings on record: S. cerevisiae bub3 mutant strain, at 50.0 µM, hits give high values. The method, boiled down:
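Whole-cell yeast assay. The mutant strain was incubated with compounds, and growth inhibition was determined by comparison with vehicle-treated cells.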

A short description of assay [6]: NCI Yeast Anticancer Drug Screen. Data for the mlh1 rad18 strain (AID 175). The settings on record: S. cerevisiae mlh1 rad18 strain growth inhibition; at 50.0 µM; hits give high values. The method, boiled down: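 Read-out is yeast growth inhibition, calculated against vehicle-only controls. The compound was applied to a strain engineered with DNA damage repair alterations.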

Take `CC(=O)NC(NCCN)(c1ccccc1)c1ccccc1`: the growth inhibition in assay [1] was -9.7%; in assay [2], -26.4%; in assay [3] it was -8.1%; in assay [4], 11.6%; in assay [5], 9.6%; in assay [6], -8.45%.
With `CC(=O)Nc1ccc(C(=O)NN2C(=O)C(Cl)/C2=C/c2ccco2)cc1` (stereo unspecified), the growth inhibition was 1.1% in assay [1]; -8.55% in assay [2]; -28.8% in assay [3]; -4.75% in assay [4]; -22.8% in assay [5]; -20.4% in assay [6].
For the molecule `CC1=NN2C(c3ccc(Cl)cc3)=CSC2=NC(C)(C)C1`, the growth inhibition is 16.6% in assay [1]; -16.9% in assay [2]; -3.1% in assay [3]; 5.8% in assay [4]; -8.6% in assay [5]; -13.2% in assay [6].
For the molecule `O=C(O)C(=O)Cc1cccc(Cl)c1[N+](=O)[O-]`, the growth inhibition was 2.15% in assay [1]; 5.25% in assay [2]; 13.4% in assay [3]; -10.6% in assay [4]; -4.75% in assay [5]; 15% in assay [6].
As to `Cc1cc(C)c(NC(N)=S)cc1C`, the growth inhibition in assay [1] is 7.65%; in assay [2], -23.2%; in assay [3] it was -5.35%; in assay [4], -7.7%; in assay [5], -5.55%; in assay [6], 7.55%.
For `CSc1ccc([C@@H](O)[C@H](CO)NC(=O)C(Cl)Cl)cc1`, the growth inhibition in assay [1] is 72.9% (active); in assay [2] it was 90.2% (active); in assay [3], 88.4% (active); in assay [4], 31.6%; in assay [5], 74.1% (active); in assay [6] it was 47.6%.
With `N#CCSCC(N)C(=O)O` (stereo unspecified), the growth inhibition in assay [1] was -11.1%; in assay [2] it was -15.2%; in assay [3], -1.1%; in assay [4] it was -6.75%; in assay [5], -19.6%; in assay [6], -4.8%.
For `O=C(NC[N+]12CCO[B-]1(c1ccc(Cl)cc1)OCC2)c1ccccc1O` (stereo unspecified), the growth inhibition is 19.2% in assay [1]; 0.25% in assay [2]; 24.1% in assay [3]; 25% in assay [4]; 24% in assay [5]; 56.3% in assay [6].
Take `N#CCc1nn(-c2ccccc2)c2ncn(N)c(=N)c12`: the growth inhibition is -8.45% in assay [1]; -14.8% in assay [2]; -9.6% in assay [3]; -22.2% in assay [4]; 6.2% in assay [5]; -12.2% in assay [6].
Consider `C1OC1CO[C@H]1CO[C@H]2[C@@H]1OC[C@@H]2OCC1CO1` (stereo partly specified), for which the growth inhibition in assay [1] is -9.35%; in assay [2], -2.4%; in assay [3] it was 8.05%; in assay [4], -30.5%; in assay [5], 18.1%; in assay [6], 2.25%.
For `OCC(O)COc1cccc2cccnc12` (stereo unspecified), the growth inhibition was 4.75% in assay [1]; -15% in assay [2]; 0.4% in assay [3]; -26.1% in assay [4]; 11.2% in assay [5]; 8.3% in assay [6].
Take `CN(C)CCNCCN`: the growth inhibition in assay [1] is 4%; in assay [2], -28.4%; in assay [3], -6.2%; in assay [4] it was -1.55%; in assay [5], -9.75%; in assay [6], -15.6%.
As for `CC(=O)O.Cl.NC1C([O-])OC(CO)C(O)C1O.O=C1OC(C(O)CO)C([O-])=C1[OH2+].[Cu+2]` (stereo unspecified), the growth inhibition in assay [1] is 21.3%; in assay [2], 8.3%; in assay [3] it was -9.6%; in assay [4], 5.95%; in assay [5], 5.05%; in assay [6], 17.2%.
Consider `CCc1c(NCCO)c(C(=O)NCCO)c2nc3ccccc3n2c1NCCO`, for which the growth inhibition in assay [1] was 2.2%; in assay [2] it was 9.65%; in assay [3] it was -3.1%; in assay [4] it was -14.1%; in assay [5], -7.3%; in assay [6], 11.8%.
Consider `CC(=O)Nc1ccc(C2CCCC2)cc1Br`, for which the growth inhibition in assay [1] was -3.05%; in assay [2] it was -2.15%; in assay [3], 0%; in assay [4], -39.8%; in assay [5], -12.2%; in assay [6] it was -4.45%.
For the molecule `Cc1ccc(-c2cc(=O)c3cc(C)c(C)c(C(=O)O)c3o2)cc1C`, the growth inhibition in assay [1] was 11.6%; in assay [2], 20.6%; in assay [3], 30.5%; in assay [4] it was 23.5%; in assay [5], 6.25%; in assay [6], 20.7%.
As to `Nc1ccc(C(=O)NN2C(=O)C(Cl)C2c2cc(Br)ccc2O)cc1` (stereo unspecified), the growth inhibition in assay [1] was 29.1%; in assay [2], 11.6%; in assay [3] it was 30.7%; in assay [4], -32.1%; in assay [5] it was 29.1%; in assay [6], 10.8%.
Turning to `O=C(O)c1ccccc1SC(Sc1ccccc1C(=O)O)c1ccc(Cl)cc1`, the growth inhibition in assay [1] was 4.8%; in assay [2] it was -9.15%; in assay [3], -9%; in assay [4], -11.9%; in assay [5], -4.1%; in assay [6], 15.2%.
Turning to `O=Cc1ccnc2ccccc12`, the growth inhibition in assay [1] was 0.9%; in assay [2], 1%; in assay [3], 6.25%; in assay [4] it was 4%; in assay [5], -3.55%; in assay [6], 6.85%.
As to `O=C(NC1CCCCC1NC(c1ccccc1)(c1ccccc1)c1ccccc1)C(=O)NC1CCCCC1NC(c1ccccc1)(c1ccccc1)c1ccccc1` (stereo unspecified), the growth inhibition in assay [1] is -33.9%; in assay [2], -22.4%; in assay [3] it was -13.7%; in assay [4], 12.1%; in assay [5], -10.1%; in assay [6], -2.35%.
With `Cc1ccc(SC(=O)N2C(=S)NC(=NC3CCCCC3)C23CCCCC3)cc1`, the growth inhibition is -14% in assay [1]; -9.05% in assay [2]; -4.05% in assay [3]; -41.3% in assay [4]; -32.5% in assay [5]; -24.5% in assay [6].
